Assay results reported in the supplement of paper PMC8975748.
Structures can show the parent of a compound that is named as a salt.

tested on: Saccharomyces cerevisiae BY4741 SeMeCo community; experiment: z-score of prototroph abundance vs DMSO median; higher = larger share of this subpopulation than in DMSO controls; details: 10 µM; 24 h; SM minimal medium; subpopulation (auxotrophy): Prototroph
Procedure: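 Fluorescent four-plasmid SeMeCo (self-establishing metabolically cooperating S. cerevisiae BY4741 community; plasmids pH-mRuby2, pL-mWasabi, pU-eCFP, pM-TagRFP657) was grown 24 h in minimal SM medium with each Selleck FDA-approved drug at 10 µM in 384-well plates. Cells were fixed and imaged by high-content confocal microscopy. For each auxotrophic subpopulation (and the prototroph), a z-score gives the deviation from the DMSO vehicle-control population median.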

Row | Compound | z-score of prototroph abundance
1 | CN(C)[C@@H]1C(=O)C(C(N)=O)=C(O)[C@@]2(O)C(=O)C3=C(O)c4c(O)cccc4[C@@](C)(O)[C@H]3[C@H](O)[C@@H]12 [Oxytetracycline (Terramycin)] | -0.34
2 | CNC1CC(N)C(O)C(OC2OC(CO)C(O)C3OC4(OC(C(N)CO)C(O)C(O)C4O)OC23)C1O (stereo not given) [Hygromycin B] | 0.64
3 | COc1ccc2c3c([nH]c2c1)C(C)=NCC3 [Harmaline] | 3.47
4 | Cc1cc(O)ccc1Cl [Chlorocresol] | 0.71
5 | CCN1CC2(OC(=O)c3ccccc3NC(C)=O)CCC(OC)C34C1C(CC23)C1(O)CC(OC)C2CC4C1(O)C2OC (stereo not given) [Lappaconitine] | 0.24
6 | CN1[C@@H]2C[C@@H](OC(=O)[C@H](CO)c3ccccc3)C[C@H]1[C@@H]1O[C@@H]12 [Scopolamine HBr] | 0.86
7 | COc1ccc2c(c1)[C@]13CCCC[C@@H]1[C@H](C2)N(C)CC3 [Dextromethorphan hydrobromide hydrate] | 0.38
8 | CCOC(=O)Nc1ccc(NCc2ccc(F)cc2)cc1N [Retigabine] | 0.21
9 | CC(=O)OCC1=C(C(=O)O)N2C(=O)C(N)C2SC1 (stereo not given) [7-Aminocephalosporanic acid] | 0.2
10 | CN[C@@H]1[C@@H](O)[C@@H](O[C@@H]2[C@@H](O)[C@H](O[C@H]3O[C@H]([C@@H](C)O)[C@@H](O)[C@H](O)[C@H]3N)[C@@H](N)C[C@H]2N)OC[C@]1(C)O [Geneticin (G418 Sulfate)] | 0.1
11 | CN[C@@H]1[C@@H](O)[C@@H](O[C@@H]2[C@@H](O)[C@H](O[C@H]3O[C@H](CN)CC[C@H]3N)[C@@H](N)C[C@H]2N)OC[C@]1(C)O.CN[C@@H]1[C@@H](O)[C@@H](O[C@@H]2[C@@H](O)[C@H](O[C@H]3O[C@H]([C@@H](C)N)CC[C@H]3N)[C@@H](N)C[C@H]2N)OC[C@]1(C)O.CN[C@@H]1[C@@H](O)[C@@H](O[C@@H]2[C@@H](O)[C@H](O[C@H]3O[C@H]([C@@H](C)NC)CC[C@H]3N)[C@@H](N)C[C@H]2N)OC[C@]1(C)O [Gentamicin Sulfate] | 0.63
12 | NCC(O)c1ccc(O)cc1 (racemic) [(+,-)-Octopamine HCl] | 0.28
13 | CC[C@@]1(O)C(=O)OCc2c1cc1n(c2=O)Cc2cc3ccccc3nc2-1 [Camptothecin] | 0.34
14 | Cn1cc(C2=C(c3cn(C4CCN(Cc5ccccn5)CC4)c4ccccc34)C(=O)NC2=O)c2ccccc21 | 0.73
15 | NC(=O)CN1CCCC1=O [Piracetam] | -1.9
16 | CN1C(=O)COc2c(C(=O)NC3CN4CCC3CC4)cc(Cl)cc21 (stereo not given) [Azasetron HCl] | 0.42
17 | O=C(O[C@H]1C[C@H]2CC[C@@H](C1)[N+]21CCCC1)C(O)(c1ccccc1)c1ccccc1 [Trospium chloride] | 0.42
18 | CN(C)[C@@H]1C(=O)C(C(N)=O)=C(O)[C@@]2(O)C(=O)C3=C(O)c4c(O)ccc(Cl)c4[C@@](C)(O)[C@H]3C[C@@H]12 [Chlortetracycline HCl] | 0.13
19 | N[C@@H]1C[C@H]1c1ccccc1 [Tranylcypromine (2-PCPA) HCl] | 0.44
20 | CCN(C)C(=O)Oc1cccc([C@H](C)N(C)C)c1 [Rivastigmine] | -0.39

Row | Compound | z-score of prototroph abundance
21 | C[N+](C)(C)CCCCCCCCCC[N+](C)(C)C [Decamethonium Bromide] | 0.58
22 | CN1[C@@H]2C[C@@H](OC(=O)[C@H](CO)c3ccccc3)C[C@H]1[C@@H]1O[C@@H]12 [Scopolamine HBr trihydrate] | 0.7
23 | CCCN1C[C@H](CSC)C[C@@H]2c3cccc4[nH]cc(c34)C[C@H]21 [Pergolide Mesylate] | 0.88
24 | C=C[C@H]1CN2CC[C@H]1C[C@H]2[C@H](O)c1ccnc2ccccc12 [Cinchonidine] | -0.41
25 | COC(=O)C1=CCCN(C)C1 [Arecoline HBr] | -0.55
26 | Oc1cccc2cccnc12 [8-Hydroxyquinoline] | 0.32
27 | COc1ccc(C(CN(C)C)C2(O)CCCCC2)cc1 (stereo not given) [Venlafaxine] | 0.19
28 | O=C(O[C@H]1C[N+]2(CCCOc3ccccc3)CCC1CC2)C(O)(c1cccs1)c1cccs1 [Aclidinium Bromide] | -0.31
29 | CCN(C)C(=O)Oc1cccc([C@H](C)N(C)C)c1 [Rivastigmine Tartrate] | 0.28
30 | Cc1cc(C(C#N)c2ccc(Cl)cc2)c(Cl)cc1NC(=O)c1cc(I)cc(I)c1O (stereo not given) [Closantel] | 0
31 | O=c1cccc2n1C[C@@H]1CNC[C@H]2C1 [Cytisine] | 0.46
32 | COc1ccc(C(CN(C)C)C2(O)CCCCC2)cc1 (stereo not given) [Venlafaxine HCl] | 0
33 | C[CH2][Hg][S]c1ccccc1C(=O)[O-].[Na+] [Thimerosal] | -17.3
34 | CN(C)C(=O)Oc1ccc[n+](C)c1 [Pyridostigmine Bromide] | -0.27
35 | Nc1ccncc1 [4-Aminopyridine] | -0.05
36 | COc1ccc(C=O)cc1 [p-Anisaldehyde] | 1.5
37 | O=c1[nH]c2ccccc2n1CCCN1CCC(n2c(=O)[nH]c3cc(Cl)ccc32)CC1 [Domperidone] | -0.65
38 | C#C[C@]1(O)C=C[C@H]2[C@@H]3CCC4=CC(=O)CC[C@@H]4[C@H]3CC[C@@]21CC [Gestodene] | 0.59
39 | CN1[C@@H]2CC[C@H]1C[C@@H](OC(=O)[C@H](CO)c1ccccc1)C2 [Hyoscyamine] | 0.38
40 | CCC1=C[C@H]2CN3CCc4c([nH]c5ccccc45)[C@](C(=O)OC)(C2)[C@H]13 [Catharanthine] | 0.37
